This is a sample that favours compounds with a hit; in the whole collection about 7.3% have one here.
SMN2 splice enh: SMN2 splice variant enhancement. Potency, µM (doses to about 46.1 µM), usual class: activators. hit rate 2.8% among 210,000. AID 1458. HEK293 SMN2-luciferase splicing reporter, luminescence, 30-36 h; further: nearly all actives have a fitted effect of over 55% in size
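HEK293 cells carry an SMN2 […]–luciferase reporter in which exon 7 inclusion puts luciferase in frame. Cells were plated 10-12 h before compound addition, then incubated 30-36 h at 37C. ONE-Glo luminescence was read; sodium butyrate at 4.5 mM final served as control.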
uPA surface inh: inhibitors of cell surface uPA generation; cell surface uPA generation assay, qHTS; Potency, µM (doses to about 38.3 µM), actives largely listed as inhibitors; hit rate 0.31% among 330,000; AID 540303; active means well fitted inhibition curve with a large enough effect; inconclusive means small, poorly fitted or top-dose-only effect; inactive means no such curve, though single readings can be large or run the other way; tested in mouse RAW 264.7 cells; further: nearly all actives have a fitted effect of over 55% in size
FLuc counter: firefly luciferase modulation, counter-screen for miR-21 project | purified FLuc, Km substrates, luminescence inhibition | hit rate 6.9% among 360,000 | Potency, µM (series often up to 57.5 µM), actives largely listed as inhibitors | P08659; further: nearly all actives have a fitted effect of over 55% in size
Target sequence (P08659 whole entry, looked up): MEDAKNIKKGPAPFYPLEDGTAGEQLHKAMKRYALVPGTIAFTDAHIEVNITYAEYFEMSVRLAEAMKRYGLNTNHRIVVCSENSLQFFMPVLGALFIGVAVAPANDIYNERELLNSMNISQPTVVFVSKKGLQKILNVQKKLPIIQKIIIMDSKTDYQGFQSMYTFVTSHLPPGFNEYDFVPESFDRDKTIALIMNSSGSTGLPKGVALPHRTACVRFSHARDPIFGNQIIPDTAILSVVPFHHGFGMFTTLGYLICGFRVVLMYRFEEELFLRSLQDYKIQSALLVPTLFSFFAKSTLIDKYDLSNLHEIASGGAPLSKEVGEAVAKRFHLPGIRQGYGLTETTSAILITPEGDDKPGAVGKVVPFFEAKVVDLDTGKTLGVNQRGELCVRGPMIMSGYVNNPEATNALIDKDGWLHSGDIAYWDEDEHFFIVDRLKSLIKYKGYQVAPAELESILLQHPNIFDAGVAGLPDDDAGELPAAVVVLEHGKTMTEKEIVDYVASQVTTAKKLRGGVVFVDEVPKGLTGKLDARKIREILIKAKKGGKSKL
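Purified P. pyralis luciferase, 10 nM final, with Km-level 10 uM D-luciferin and 10 uM ATP in 50 mM Tris acetate pH 7.5, 10 mM Mg acetate, 0.01% Tween-20, 0.05% BSA; 6-point qHTS titration about 60 µM downward; luminescence read.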
Rab9 promoter act: Rab9 promoter activation | Huh7 Rab9 promoter-luciferase reporter, luminescence, 24 h | Potency, µM (highest dose often 9.22 µM), hits mostly activators | hit rate 2.8% among 320,000 | AID 485297; further: nearly all actives have a fitted effect of over 60% in size
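Huh7 cells stably carrying Rab9 promoter–luciferase reporter, plated 1500 cells/well, compound added after 2 h and incubated 24 h at 37 °C; luciferase luminescence then read after 10 min with detection reagent.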
ELG1 genotox: inducers of genotoxicity in HEK293T ELG1-luciferase cells. HEK293T ELG1-luciferase reporter, luminescence, 16 h. Potency, µM (series often up to 46 µM), usual class: activators. hit rate 1.3% among 330,000. AID 504466; further: nearly all actives have a fitted effect of over 60% in size
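Genotoxicity was scored as increased ELG1-luciferase reporter signal, measured by ONE-Glo luminescence (30 min, room temperature). Compound or vehicle exposure of the HEK293T reporter cells lasted 16 hr at 37°C.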
NPC1 promoter act: activates the NPC1 promoter; hit rate 2.4% among 320,000; Huh7 NPC1 promoter luciferase reporter, 24 h; Potency, µM (titrated, usually from 9.22 µM), usual class: activators; further: nearly all actives have a fitted effect of over 60% in size
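Quantitative HTS used a cell-based reporter: Huh7 cells stably bearing the NPC1 promoter upstream of luciferase were treated with compounds for 24 h, and promoter activation was read as luminescence.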
Numbers stand for hits; i = inactive; ? = inconclusive; nt = not tested or not shown; [ ] = another dose, or the depositor's remark. Unless noted, the call rests on the fitted dose curve; in most records, active means well fitted curve in the direction sought with a large enough effect; inconclusive means small, poorly fitted or top-dose-only effect, or another doubt; inactive means no such curve, though single readings can be large; an effect the other way counts as inactive or inconclusive.

SMILES | SMN2 splice enh | uPA surface inh | FLuc counter | Rab9 promoter act | ELG1 genotox | NPC1 promoter act
COc1ccccc1C(=O)N(C)c1nnc(-c2ccccc2)s1 | nt | i | 19µM | ? | i | 3.5µM
Cc1nn(-c2ccccc2)c(Cl)c1/C=N/NC(=O)c1ccc(NS(=O)(=O)c2cccs2)cc1 | 12.6µM | nt | 0.849µM | ? | ? | ?
Brc1ccc(CNc2ccc3ncccc3c2)cc1 | nt | i | 11µM | i | ? | ?
COc1ccc(/C=C/C(=O)NC(=S)Nc2ccccn2)cc1 | nt | i | ? | 0.89µM | ? | 1.3µM
O=C(CCS(=O)(=O)c1ccccc1)NC12CC3CC(CC(C3)C1)C2 | ? | i | 12µM | 3.5µM | 9.2µM | 3.2µM
CCOCc1nnc(NC(=O)c2cccc(OC)c2)s1 | ? | i | ? | i | i | i
Cc1c(C(=O)NCc2ccccn2)oc2ccc(Br)cc12 | nt | i | ? | ? | i | ?
CCOC(=O)Nc1csnn1 | nt | i | i | i | i | i
COCCN1CCN(C(=O)c2cc(COc3cc(C)ccc3C)on2)CC1 | nt | i | 13.5µM | 2.24µM | ? | ?
Cc1ccc(C(CC(=O)c2ccco2)SCCO)cc1 (centres undefined) | i | i | 11µM | i | ? | i
c1ccc(-c2nc(CSc3nnc(-c4cccs4)o3)cs2)cc1 | i | i | i | i | i | i
COc1ccc(-c2nnc(SCC(=O)c3ccc(O)cc3O)o2)cc1 | nt | i | ? | i | ? | i
O=C(Nc1ccc(Cl)c(Cl)c1)N1CCC(c2ccccc2)C1 (centres undefined) | nt | nt | 1.7µM | nt | nt | nt
COC(=O)c1ccc(NC(=O)c2ccc(OC(C)=O)c(OC)c2)cc1 | ? | i | 11µM | ? | ? | ?
O=S(=O)(c1cccc(Cl)c1)n1c(/C=C/c2ccccc2Cl)nc2ccccc21 | nt | nt | 0.095µM | nt | nt | nt
COc1ccccc1Oc1ccc2c(c1)C(=O)N(c1ccc(C)cc1)C2=O | i | i | ? | i | i | i
CCc1ccc2[nH]c(C(=O)Nc3ccc(Br)c(C)n3)cc2c1 | nt | i | ? | 1.4µM | ? | 2.2µM
CCCn1nnc(NC(=O)c2cccc(OCC)c2)n1 | 18µM | i | 17µM | ? | 18µM | ?
COc1ccc(NC(=S)N2CCCCCC2)cc1OC | i | i | i | i | i | i
Cc1ccc2sc(NC(=O)c3cccc(N4C(=O)CCC4=O)c3)nc2c1C | nt | ? | 1.9µM | i | i | i
CCOc1ccccc1CNC(=O)c1nc(-c2ccc(Cl)cc2)n2c1CCCCC2 | nt | nt | i | nt | nt | nt
Cc1ccc(-c2noc(CSc3ccccc3)n2)cc1 | ? | i | 2.1µM | 1.8µM | 7.3µM | 1.8µM
Cc1ccc(SCC(=O)O/N=C(\N)c2cccc([N+](=O)[O-])c2)cc1 | i | i | i | i | i | i
COC(=O)c1cc(C)sc1NC(=O)CN1CCN(C(=O)C2CCCO2)CC1 (centres undefined) | nt | i | 0.85µM | i | i | i
CCOc1ccc(-n2c(=O)c3c(C)c(C)sc3n(Cc3ccccc3C)c2=O)cc1 | i | nt | i | nt | nt | nt
SMILES | SMN2 splice enh | uPA surface inh | FLuc counter | Rab9 promoter act | ELG1 genotox | NPC1 promoter act
Clc1ccc(N=C2SCCS2)cc1 | nt | i | ? | i | i | i
CC(Sc1nc2c([nH]c3ccccc32)c(=O)n1-c1ccccc1)c1ccccc1 (centres undefined) | nt | nt | i | nt | nt | nt
CCc1ccc(Nc2nnc(SCC(=O)Nc3cccnc3Cl)s2)cc1 | nt | i | 1.3µM | i | i | i
Cc1sc(NC(=S)NC(=O)c2ccccc2)c(C#N)c1C | nt | i | nt | nt | nt | nt
CCN1C(=S)SC(=O)C1=C1C=C(C)N(Cc2ccco2)C(C)=C1 | ? | i | 3.4µM | 0.63µM | 2.6µM | 1.4µM
CCOc1ccc(/C=C2\CCC(C3CCCC3)C2=O)cc1OC (centres undefined) | nt | i | ? | i | i | i
O=C1/C(=C/c2ccc(Br)cc2)Oc2cc(O)ccc21 | nt | i | 3.8µM | ? | i | i
O=C(N/N=C/c1cn(-c2ccccc2)nc1-c1cc2ccccc2o1)c1cccnc1 | 4µM | i | 2.1µM | ? | ? | ?
COc1ccc2c(c1)c(CC(=O)NCc1ccc3c(c1)OCO3)c(C)n2C(=O)c1ccc(Cl)cc1 | i | nt | nt | nt | nt | nt
COc1ccc(/C=C2/C(=O)N(c3ccccc3)N=C2C)cc1OC | nt | i | 6µM | i | i | i
CC(=O)Oc1ccc(Oc2ccc(-c3noc(C)n3)cc2)cc1 | ? | i | ? | ? | 23µM | i
CCOC(=O)Cc1csc(N/N=C/c2ccccc2)n1 | i | i | 15µM | i | i | i
Cc1ccc2nc(-c3ccc(NC(=O)CN4C(=O)NC(C)(c5ccc(OC(F)F)cc5)C4=O)cc3)sc2c1 (centres undefined) | nt | i | 5.4µM | 1.4µM | 21µM | 2.5µM
O=CNCCCc1nc2ccccc2n1CCc1ccccc1 | nt | i | i | i | i | i
C=C(C(C)=O)C(O)c1cccc(Br)c1 (centres undefined) | i | nt | nt | nt | nt | nt
Nc1ccc2nc(-c3ccccc3)cnc2c1 | nt | i | nt | nt | nt | nt
CC(C)NC(=S)NC(=O)c1ccc(Cl)cc1Cl | i[1.84 µM] | i | i | i | i | i
COc1ccc(CNC(=O)Cn2ncc3c(=O)oc4ccc(C)cc4c32)c(OC)c1 | i | nt | i | nt | nt | nt
N#C/C(=C\c1c[nH]c2ccccc12)C(=O)NC1CC1 | nt | i | 7.6µM | ? | ? | 3.5µM
CC(C)NC(=O)N1CC2(CCN(C(=O)c3ccncc3)CC2)C1 | i | nt | nt | nt | nt | nt
Cc1ccc(S(=O)(=O)N2CCCc3cc(NC(=O)c4ccc(C(F)(F)F)cc4)ccc32)cc1 | nt | nt | i | nt | nt | nt
O=C(N/N=C/c1c[nH]c2ccccc12)c1sc2ccccc2c1Cl | ? | i | 12µM | ? | ? | i
Cc1ccc2oc(-c3cc(NC(=O)/C=C/c4ccco4)ccc3Cl)nc2c1 | i | nt | ? | nt | nt | nt
c1ccc(-n2cnnc2SCc2cn3ccsc3n2)cc1 | i | i | i | i | i | i
CC(=O)c1cccc(NC(=O)c2csc3c2CCCCC3)c1 | i | i | 13.5µM | i | i | i
SMILES | SMN2 splice enh | uPA surface inh | FLuc counter | Rab9 promoter act | ELG1 genotox | NPC1 promoter act
CCn1c(NC(=O)c2cccc(Cn3cc(Cl)cn3)c2)nc2ccccc21 | i | ? | i | i | i | i
CCOC(=O)C1CCCCN1C(=O)CCc1c(C)nc2cc(-c3ccccc3)nn2c1C (centres undefined) | i | i | 15.1µM | i | i | i
Cc1nc([N+](=O)[O-])c(Br)n1Cc1ccccc1 | nt | 10µM | i | i | i | i
O=C(Nc1ccccc1F)c1ccc(-c2ccccc2)s1 | ? | nt | 1.5µM | nt | nt | nt
Cc1cc(N2CCN(c3ccc(C(F)(F)F)cc3[N+](=O)[O-])CC2)c2ccccc2n1 | nt | 14.1µM | i | i | i | i
CCCCn1cnc2sc(-c3ccccc3)cc2c1=O | i | i | 5.4µM | 1.6µM | ? | 1.4µM
O=C(CSc1nnc2sc3ccccc3n12)c1ccco1 | 11µM | i | 11µM | ? | ? | i
O=C(O)c1ccccc1C(=O)Nc1cccc([N+](=O)[O-])c1 | nt | i | i | i | i | i
CCOC(=S)SCc1cn2ccccc2n1 | i | i | ? | i | i | i
O=C(Nc1ncc(Cc2ccccc2)s1)C1COc2ccccc2O1 (centres undefined) | 10µM | i | 3.01µM | 2.82µM | i | 1.58µM
COc1ccc(CCN2C(=NC(=O)CC(C)C)SC3CS(=O)(=O)CC32)cc1 (centres undefined) | i | nt | i | i | i | i
Cc1cc(C)nc(Nc2nc3ccccc3[nH]2)n1 | 13µM | i | ? | ? | ? | ?
CC(C)(C)C1CCc2c(C(=O)NNC(=O)CCC(=O)O)csc2C1 (centres undefined) | i | i | 26.9µM | i | i | i
